Experimental findings from PMC7862700, “An all-to-all approach to the identification of sequence-specific readers for epigenetic DNA modifications on cytosine” are described below.

What all share (assay): DAPPL (digital affinity profiling via proximity ligation, sequencing); 10 mM Tris-HCl pH 7.5, 50 mM NaCl, 1 mM DTT, 4% glycerol, room temperature, 30 min; GST-TFs on glutathione beads, 16-mer random dsDNA library, 0.1% formaldehyde crosslink after washing; high values mean tight binding
Common to all, as to settings: protein: recombinant; tags: N-terminal GST; dsDNA, one strand shown

The target of test [1] is T1, ERF (Homo sapiens, UniProt P50548 1-548).
T1 sequence: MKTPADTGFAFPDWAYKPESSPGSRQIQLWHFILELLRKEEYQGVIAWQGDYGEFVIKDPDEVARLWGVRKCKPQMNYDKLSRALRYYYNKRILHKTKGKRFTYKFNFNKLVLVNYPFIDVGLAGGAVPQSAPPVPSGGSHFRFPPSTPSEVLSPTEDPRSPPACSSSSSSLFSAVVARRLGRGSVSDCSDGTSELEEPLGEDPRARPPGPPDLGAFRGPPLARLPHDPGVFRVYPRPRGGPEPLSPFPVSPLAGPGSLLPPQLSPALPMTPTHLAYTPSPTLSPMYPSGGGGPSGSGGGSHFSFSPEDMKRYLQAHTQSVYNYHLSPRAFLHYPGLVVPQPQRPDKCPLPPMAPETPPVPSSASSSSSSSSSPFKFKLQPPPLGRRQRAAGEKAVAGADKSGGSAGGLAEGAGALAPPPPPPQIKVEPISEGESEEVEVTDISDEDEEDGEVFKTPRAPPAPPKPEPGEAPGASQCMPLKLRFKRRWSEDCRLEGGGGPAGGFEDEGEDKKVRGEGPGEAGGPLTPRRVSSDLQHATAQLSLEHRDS
In a few lines: (§1)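 Binding signal is given per hexamer as its read frequency for a factor divided by its frequency in the tag-only sample. GST-fused human transcription factors were expressed in yeast, captured on glutathione beads, barcoded with DNA and pooled with that sample, then incubated with 200 nmole of a 16-mer random double-stranded DNA library in Tris/NaCl/DTT/glycerol buffer for 30 min at room temperature. The pools were then washed, crosslinked, proximity-ligated, amplified by PCR and sequenced on an Illumina NextSeq500.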

The target in test [2] is T2, ETV3L (Homo sapiens, UniProt Q6ZN32 1-361).
T2 sequence: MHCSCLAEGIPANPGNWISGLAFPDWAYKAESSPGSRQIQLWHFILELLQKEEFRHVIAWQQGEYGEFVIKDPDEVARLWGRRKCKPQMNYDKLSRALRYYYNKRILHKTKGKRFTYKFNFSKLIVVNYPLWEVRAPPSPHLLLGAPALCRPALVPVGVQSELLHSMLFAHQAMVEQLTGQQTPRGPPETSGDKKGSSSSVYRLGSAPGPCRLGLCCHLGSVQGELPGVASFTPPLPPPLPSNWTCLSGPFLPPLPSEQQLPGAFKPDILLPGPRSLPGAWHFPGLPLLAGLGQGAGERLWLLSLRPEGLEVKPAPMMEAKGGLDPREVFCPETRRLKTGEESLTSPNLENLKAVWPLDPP
In a few lines:
as §1

Test [3] concerns the target T3, ETS2 (Homo sapiens, UniProt P15036 1-469).
T3 sequence: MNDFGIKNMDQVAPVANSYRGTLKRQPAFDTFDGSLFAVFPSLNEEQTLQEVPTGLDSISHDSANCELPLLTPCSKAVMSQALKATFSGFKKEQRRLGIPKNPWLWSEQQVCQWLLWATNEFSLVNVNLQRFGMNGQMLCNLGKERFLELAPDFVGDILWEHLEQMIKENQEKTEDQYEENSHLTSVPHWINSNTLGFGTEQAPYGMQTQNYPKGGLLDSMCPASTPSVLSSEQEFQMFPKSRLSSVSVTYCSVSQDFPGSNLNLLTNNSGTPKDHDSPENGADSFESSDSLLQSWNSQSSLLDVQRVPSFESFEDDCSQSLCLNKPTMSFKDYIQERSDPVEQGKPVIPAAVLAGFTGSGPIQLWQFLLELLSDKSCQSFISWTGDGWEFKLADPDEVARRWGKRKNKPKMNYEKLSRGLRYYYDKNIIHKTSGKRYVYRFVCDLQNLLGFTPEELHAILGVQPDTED
In a few lines:
as §1

Test [4] has as its target T4, SPDEF (Homo sapiens, UniProt O95238 1-335).
T4 sequence: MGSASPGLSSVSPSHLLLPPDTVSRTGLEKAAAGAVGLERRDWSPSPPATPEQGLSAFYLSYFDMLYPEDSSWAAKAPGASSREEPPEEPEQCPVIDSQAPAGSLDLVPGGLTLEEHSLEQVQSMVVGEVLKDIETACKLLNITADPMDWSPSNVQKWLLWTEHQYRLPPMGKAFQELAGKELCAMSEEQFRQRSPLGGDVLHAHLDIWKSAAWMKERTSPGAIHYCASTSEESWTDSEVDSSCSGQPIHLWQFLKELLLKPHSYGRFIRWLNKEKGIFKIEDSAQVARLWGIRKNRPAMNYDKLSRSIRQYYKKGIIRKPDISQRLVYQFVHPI
An outline of the steps:
as §1

Test [5] deals with T5, ETV7 (Homo sapiens, UniProt Q9Y603 1-341).
T5 sequence: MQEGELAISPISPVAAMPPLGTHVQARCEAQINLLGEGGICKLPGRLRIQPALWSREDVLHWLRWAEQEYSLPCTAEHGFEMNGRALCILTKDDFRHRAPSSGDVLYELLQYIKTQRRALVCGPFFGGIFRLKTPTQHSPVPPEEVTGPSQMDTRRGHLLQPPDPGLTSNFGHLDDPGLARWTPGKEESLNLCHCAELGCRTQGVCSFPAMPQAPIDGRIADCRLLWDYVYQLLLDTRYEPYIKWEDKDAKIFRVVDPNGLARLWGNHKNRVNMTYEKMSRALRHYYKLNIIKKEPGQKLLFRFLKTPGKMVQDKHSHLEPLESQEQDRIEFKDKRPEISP
In a few lines:
as §1

For test [6], the target named is T6, ELF5 (Homo sapiens, UniProt Q9UKW6-2 1-255).
T6 sequence: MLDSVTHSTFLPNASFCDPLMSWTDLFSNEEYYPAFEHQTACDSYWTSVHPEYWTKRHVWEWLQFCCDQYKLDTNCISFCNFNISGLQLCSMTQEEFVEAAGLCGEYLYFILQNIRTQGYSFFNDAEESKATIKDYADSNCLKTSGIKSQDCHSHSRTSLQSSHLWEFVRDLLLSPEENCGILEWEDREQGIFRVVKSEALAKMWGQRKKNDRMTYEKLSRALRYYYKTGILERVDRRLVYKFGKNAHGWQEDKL
An outline of the steps: as §1

Test [7] deals with T7, ETV3 (Homo sapiens, UniProt P41162-2 1-143).
T7 sequence: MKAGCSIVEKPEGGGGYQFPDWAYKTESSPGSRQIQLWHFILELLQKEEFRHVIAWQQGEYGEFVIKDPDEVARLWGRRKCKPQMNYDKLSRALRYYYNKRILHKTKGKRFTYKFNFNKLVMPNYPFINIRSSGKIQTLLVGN
In a few lines: as §1

For test [8], the target named is ETV6 (Homo sapiens, UniProt P41212 1-452). In a few lines: as §1
ETV6, sequence (P41212 whole entry): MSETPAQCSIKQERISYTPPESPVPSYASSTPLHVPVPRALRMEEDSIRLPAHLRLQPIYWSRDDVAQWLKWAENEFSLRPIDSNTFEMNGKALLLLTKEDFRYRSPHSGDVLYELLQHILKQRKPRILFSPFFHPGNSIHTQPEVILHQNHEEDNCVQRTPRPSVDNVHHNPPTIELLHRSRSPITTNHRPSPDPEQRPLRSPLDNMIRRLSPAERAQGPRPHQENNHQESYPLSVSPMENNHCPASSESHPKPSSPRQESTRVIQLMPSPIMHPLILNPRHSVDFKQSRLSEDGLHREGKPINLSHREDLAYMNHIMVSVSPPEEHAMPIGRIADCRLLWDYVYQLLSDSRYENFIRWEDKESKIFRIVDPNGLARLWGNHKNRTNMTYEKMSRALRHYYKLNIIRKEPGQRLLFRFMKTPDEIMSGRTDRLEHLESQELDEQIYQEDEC

With TTACTA, the binding signal was 1.27 fold enrichment (6-mer frequency, TF over GST control) in test [1]; 1.32 fold enrichment (6-mer frequency, TF over GST control) in test [2]; 1.2 fold enrichment (6-mer frequency, TF over GST control) in test [3]; 1.21 fold enrichment (6-mer frequency, TF over GST control) in test [4]; 1.36 fold enrichment (6-mer frequency, TF over GST control) in test [5]; 1.19 fold enrichment (6-mer frequency, TF over GST control) in test [6]. The binding signal in test [7] was 1.23 fold enrichment (6-mer frequency, TF over GST control); in test [8], 1.2 fold enrichment (6-mer frequency, TF over GST control).
For the sequence ATGGCA, the binding signal was 1.23 fold enrichment (6-mer frequency, TF over GST control) in test [1]; 1.2 fold enrichment (6-mer frequency, TF over GST control) in test [2]; 1.15 fold enrichment (6-mer frequency, TF over GST control) in test [3]; 1.1 fold enrichment (6-mer frequency, TF over GST control) in test [4]; 1.24 fold enrichment (6-mer frequency, TF over GST control) in test [5]; 1.26 fold enrichment (6-mer frequency, TF over GST control) in test [6]. The binding signal in test [7] was 1.3 fold enrichment (6-mer frequency, TF over GST control); in test [8], 1.28 fold enrichment (6-mer frequency, TF over GST control).
Regarding ATACAT, the binding signal in test [1] was 1.27 fold enrichment (6-mer frequency, TF over GST control); in test [2], 1.2 fold enrichment (6-mer frequency, TF over GST control); in test [3], 1.24 fold enrichment (6-mer frequency, TF over GST control); in test [4], 1.6 fold enrichment (6-mer frequency, TF over GST control); in test [5], 1.36 fold enrichment (6-mer frequency, TF over GST control); in test [6] it was 1.29 fold enrichment (6-mer frequency, TF over GST control). Also, the binding signal in test [7] was 1.26 fold enrichment (6-mer frequency, TF over GST control); in test [8] it was 1.28 fold enrichment (6-mer frequency, TF over GST control).
Take TACATG: the binding signal was 1.34 fold enrichment (6-mer frequency, TF over GST control) in test [1]; 1.2 fold enrichment (6-mer frequency, TF over GST control) in test [2]; 1.2 fold enrichment (6-mer frequency, TF over GST control) in test [3]; 1.21 fold enrichment (6-mer frequency, TF over GST control) in test [4]; 1.25 fold enrichment (6-mer frequency, TF over GST control) in test [5]; 1.16 fold enrichment (6-mer frequency, TF over GST control) in test [6]. For the same sequence, the binding signal in test [7] is 1.33 fold enrichment (6-mer frequency, TF over GST control); in test [8] it was 1.24 fold enrichment (6-mer frequency, TF over GST control).
Consider TATATC, for which the binding signal in test [1] was 1.61 fold enrichment (6-mer frequency, TF over GST control); in test [2], 1.56 fold enrichment (6-mer frequency, TF over GST control); in test [3], 1.64 fold enrichment (6-mer frequency, TF over GST control); in test [4], 2.19 fold enrichment (6-mer frequency, TF over GST control); in test [5], 1.48 fold enrichment (6-mer frequency, TF over GST control); in test [6], 1.66 fold enrichment (6-mer frequency, TF over GST control). Further, the binding signal in test [7] was 1.68 fold enrichment (6-mer frequency, TF over GST control); in test [8] it was 1.5 fold enrichment (6-mer frequency, TF over GST control).
With TACTTG, the binding signal was 1.39 fold enrichment (6-mer frequency, TF over GST control) in test [1]; 1.45 fold enrichment (6-mer frequency, TF over GST control) in test [2]; 1.24 fold enrichment (6-mer frequency, TF over GST control) in test [3]; 1.21 fold enrichment (6-mer frequency, TF over GST control) in test [4]; 1.34 fold enrichment (6-mer frequency, TF over GST control) in test [5]; 1.35 fold enrichment (6-mer frequency, TF over GST control) in test [6]. Further, the binding signal in test [7] was 1.34 fold enrichment (6-mer frequency, TF over GST control); in test [8], 1.24 fold enrichment (6-mer frequency, TF over GST control).
For the sequence TATGGC, the binding signal in test [1] is 1.25 fold enrichment (6-mer frequency, TF over GST control); in test [2] it was 1.23 fold enrichment (6-mer frequency, TF over GST control); in test [3], 1.2 fold enrichment (6-mer frequency, TF over GST control); in test [4] it was 1.27 fold enrichment (6-mer frequency, TF over GST control); in test [5], 1.26 fold enrichment (6-mer frequency, TF over GST control); in test [6] it was 1.23 fold enrichment (6-mer frequency, TF over GST control). Further, the binding signal was 1.31 fold enrichment (6-mer frequency, TF over GST control) in test [7] and 1.29 fold enrichment (6-mer frequency, TF over GST control) in test [8].
Regarding CCTTAA, the binding signal in test [1] is 1.29 fold enrichment (6-mer frequency, TF over GST control); in test [2], 1.44 fold enrichment (6-mer frequency, TF over GST control); in test [3], 1.29 fold enrichment (6-mer frequency, TF over GST control); in test [4], 1.44 fold enrichment (6-mer frequency, TF over GST control); in test [5], 1.21 fold enrichment (6-mer frequency, TF over GST control); in test [6] it was 1.44 fold enrichment (6-mer frequency, TF over GST control). Besides, the binding signal was 1.35 fold enrichment (6-mer frequency, TF over GST control) in test [7] and 1.26 fold enrichment (6-mer frequency, TF over GST control) in test [8].
Regarding CTACCT, the binding signal in test [1] is 1.74 fold enrichment (6-mer frequency, TF over GST control); in test [2], 1.53 fold enrichment (6-mer frequency, TF over GST control); in test [3] it was 1.45 fold enrichment (6-mer frequency, TF over GST control); in test [4], 1.45 fold enrichment (6-mer frequency, TF over GST control); in test [5], 1.22 fold enrichment (6-mer frequency, TF over GST control); in test [6], 1.59 fold enrichment (6-mer frequency, TF over GST control). The binding signal in test [7] was 1.44 fold enrichment (6-mer frequency, TF over GST control); in test [8], 1.51 fold enrichment (6-mer frequency, TF over GST control).
